The test system of assay [1] is rabbit Platelet Activating Factor Receptor (PAF), gene 100354046. In words: NVS_GPCR_rabPAF: NovaScreen (NVS) G Protein-Coupled Receptor Assay for rabbit Platelet Activating Factor Receptor (PAF) (AID 2283287). The gist of the method: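 Rabbit platelet membrane preparation; radioligand displacement read by filter-based scintillation counting 1 h after dosing, loss of signal versus DMSO. Primary screen in duplicate at 25 uM, actives followed up in concentration series.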

In assay [2] the target is human Neurokinin, NK2 Receptor, TACR2 (gene 6865) (UniProt P21452). Description: NVS_GPCR_hNK2: NovaScreen (NVS) G Protein-Coupled Receptor Assay for human Neurokinin, NK2 Receptor (AID 2283278).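 Note: actives reduce bound radioligand signal relative to DMSO baseline.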 Summed up: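 CHO-derived membrane protein, radioligand displacement, filter scintillation read at 4 h post-dose. Single-point 25 uM in duplicate, then concentration series for actives; DMSO as negative control.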
Sequence of human Neurokinin, NK2 Receptor, TACR2 (gene 6865) (P21452 whole entry, looked up): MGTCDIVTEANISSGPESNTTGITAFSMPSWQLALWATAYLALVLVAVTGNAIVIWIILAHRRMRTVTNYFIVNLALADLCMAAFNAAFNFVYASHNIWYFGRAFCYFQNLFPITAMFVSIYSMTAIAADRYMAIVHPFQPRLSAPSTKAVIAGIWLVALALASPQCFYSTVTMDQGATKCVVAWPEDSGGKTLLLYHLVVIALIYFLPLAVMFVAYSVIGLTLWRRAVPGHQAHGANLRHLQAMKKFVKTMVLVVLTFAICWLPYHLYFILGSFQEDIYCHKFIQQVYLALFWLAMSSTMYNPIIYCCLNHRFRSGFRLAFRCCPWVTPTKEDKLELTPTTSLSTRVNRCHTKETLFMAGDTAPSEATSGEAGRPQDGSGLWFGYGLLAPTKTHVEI

For assay [3], the target named is human Opioid Receptor Mu (Opiate Mu), OPRM1 (gene 4988) (UniProt P35372). In words: NVS_GPCR_hOpiate_mu: NovaScreen (NVS) G Protein-Coupled Receptor Assay for human Opioid Receptor Mu (Opiate Mu) (AID 2283290).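 Note: hits lower bound tracer signal versus DMSO meaning displacement of the ligand.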 The gist of the method: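 Cell-free radioligand binding to membranes from CHO cells expressing the receptor; bound tracer measured by filter-based scintillation counting 2.5 hours after dosing. Loss of signal versus DMSO baseline reflects displacement; primary screen at 25 uM in duplicate, actives followed up in concentration series.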
Sequence of human Opioid Receptor Mu (Opiate Mu), OPRM1 (gene 4988) (P35372 whole entry, looked up): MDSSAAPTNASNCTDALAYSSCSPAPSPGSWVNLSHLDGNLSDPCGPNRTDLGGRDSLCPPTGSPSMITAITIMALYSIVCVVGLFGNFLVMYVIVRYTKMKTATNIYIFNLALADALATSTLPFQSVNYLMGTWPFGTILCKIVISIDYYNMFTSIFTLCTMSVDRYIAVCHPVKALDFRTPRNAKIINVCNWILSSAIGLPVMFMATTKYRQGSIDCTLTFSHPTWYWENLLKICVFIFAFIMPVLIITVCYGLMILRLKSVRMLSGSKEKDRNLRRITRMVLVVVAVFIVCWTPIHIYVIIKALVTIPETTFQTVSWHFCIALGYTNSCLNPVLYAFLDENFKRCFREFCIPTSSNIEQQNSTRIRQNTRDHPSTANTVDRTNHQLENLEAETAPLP

Assay [4] deals with guinea pig Atrionatriuretic Peptide Receptor A (ANPA), gene 100135578. Description: NVS_GPCR_gANPA: NovaScreen (NVS) G Protein-Coupled Receptor Assay for guinea pig Atrionatriuretic Peptide Receptor A (ANPA) (AID 2283291). The gist of the method: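 Radioligand binding to guinea pig cerebellar membranes was measured after 1 h by filter-based scintillation counting. Chemicals were tested in duplicate at 25 uM, with hits run in concentration-response to a maximum of 50 uM. Binding loss was fitted against DMSO.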

The target of assay [5] is human Muscarinic, M4 Receptor, CHRM4 (gene 1132) (UniProt P08173). Description: NVS_GPCR_hM4: NovaScreen (NVS) G Protein-Coupled Receptor Assay for human Muscarinic, M4 Receptor (AID 2283274). Summed up: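 Cell-free radioligand displacement using CHO-derived human M4 receptor protein, 1 h after dosing; bound radioactivity by filtration and scintillation counting. Primary screen single 25 uM duplicate, actives followed in concentration series.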
Sequence of human Muscarinic, M4 Receptor, CHRM4 (gene 1132) (P08173 whole entry, looked up): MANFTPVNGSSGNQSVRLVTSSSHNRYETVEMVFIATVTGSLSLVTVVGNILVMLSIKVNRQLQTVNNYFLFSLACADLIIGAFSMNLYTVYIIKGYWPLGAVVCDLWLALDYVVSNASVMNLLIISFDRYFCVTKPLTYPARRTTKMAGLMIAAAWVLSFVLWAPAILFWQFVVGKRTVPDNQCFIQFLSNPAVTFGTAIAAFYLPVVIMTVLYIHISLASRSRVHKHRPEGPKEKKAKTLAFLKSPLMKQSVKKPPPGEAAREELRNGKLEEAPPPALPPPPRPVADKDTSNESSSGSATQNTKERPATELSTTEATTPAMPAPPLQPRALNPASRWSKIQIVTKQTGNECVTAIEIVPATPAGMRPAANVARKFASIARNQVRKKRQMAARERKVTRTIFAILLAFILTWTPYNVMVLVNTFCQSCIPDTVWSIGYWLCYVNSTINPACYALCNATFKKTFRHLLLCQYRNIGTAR

For assay [6], the target named is human Thromboxane A2 Receptor (TXA2), TBXA2R (gene 6915) (UniProt P21731). In words: NVS_GPCR_hTXA2: NovaScreen (NVS) G Protein-Coupled Receptor Assay for human Thromboxane A2 Receptor (TXA2) (AID 2283282).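 Note: actives reduce bound radioligand signal relative to DMSO baseline.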 The gist of the method:
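Cell-free radioligand binding with human platelet-derived receptor; 1 h after dosing, filter-based scintillation counting, loss of signal vs DMSO. Primary screen in duplicate at 25 uM.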

In assay [7] the target is mouse Cholecystokinin, CCK2 Receptor (CCKB), Cckbr (gene 12426) (UniProt P56481). Description: NVS_GPCR_mCKKBCentral: NovaScreen (NVS) G Protein-Coupled Receptor Assay for mouse Cholecystokinin, CCK2 Receptor (CCKB) (AID 2283293). The gist of the method: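 Radioligand displacement binding on mouse forebrain membranes, 2 h exposure, filter-based scintillation counting. Primary screen in duplicate at 25 uM; actives (e.g. ≥30% inhibition) retested in concentration-response up to 50 uM; loss of binding signal relative to DMSO.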
Sequence of mouse Cholecystokinin, CCK2 Receptor (CCKB), Cckbr (gene 12426) (P56481 whole entry, looked up): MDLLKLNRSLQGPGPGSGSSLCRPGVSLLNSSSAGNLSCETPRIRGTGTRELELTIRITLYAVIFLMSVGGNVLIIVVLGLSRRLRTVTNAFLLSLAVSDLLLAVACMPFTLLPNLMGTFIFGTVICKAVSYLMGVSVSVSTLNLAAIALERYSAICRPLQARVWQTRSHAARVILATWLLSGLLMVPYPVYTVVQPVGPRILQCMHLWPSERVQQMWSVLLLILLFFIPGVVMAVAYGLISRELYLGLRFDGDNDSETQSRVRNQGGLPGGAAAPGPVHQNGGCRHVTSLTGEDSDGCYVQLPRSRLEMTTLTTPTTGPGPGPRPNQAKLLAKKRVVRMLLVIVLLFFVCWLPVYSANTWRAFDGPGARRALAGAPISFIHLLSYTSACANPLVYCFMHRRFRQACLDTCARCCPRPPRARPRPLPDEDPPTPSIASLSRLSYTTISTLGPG

Assay [8] addresses Muscarinic acetylcholine receptor M3 (Homo sapiens) (UniProt P20309). Description: NVS_GPCR_hM3: NovaScreen (NVS) G Protein-Coupled Receptor Assay for human Muscarinic, M3 Receptor (AID 2283272). Summed up: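 Radioligand displacement binding on human M3 receptor in CHO-derived membranes, 1 h incubation, filter-based scintillation counting. Primary screen in duplicate at 25 uM; actives followed up in concentration series; loss of signal versus DMSO.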

Assay [9] concerns the target Muscarinic acetylcholine receptor M2 (Homo sapiens) (UniProt P08172). In words: NVS_GPCR_hM2: NovaScreen (NVS) G Protein-Coupled Receptor Assay for human Muscarinic, M2 Receptor (AID 2283273). Summed up: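 Cell-free radioligand binding using membranes from CHO cells expressing the receptor; filter-based scintillation counting after 1 hour of compound exposure. Loss of specific binding relative to DMSO baseline; primary screen at 25 uM in duplicate, actives then run in concentration series.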

Assay [10] addresses mouse Cholecystokinin, CCK1 Receptor (CCKA), Cckar (gene 12425) (UniProt O08786). In words: NVS_GPCR_mCCKAPeripheral: NovaScreen (NVS) G Protein-Coupled Receptor Assay for mouse Cholecystokinin, CCK1 Receptor (CCKA) (AID 2283285). The gist of the method:
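Radioligand competitive displacement on mouse pancreatic membranes, 2 h incubation; filter-based scintillation counting, loss of signal versus DMSO. Single-concentration screen at 25 uM in duplicate, actives retested in concentration-response up to 50 uM.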

The target of assay [11] is rat Adrenergic, Alpha 1, Non-selective Receptor (Adra1), Adra1a (gene 29412) (UniProt P43140). Description: NVS_GPCR_rAdra1_NonSelective: NovaScreen (NVS) G Protein-Coupled Receptor Assay for rat Adrenergic, Alpha 1, Non-selective Receptor (Adra1) (AID 2283289). Summed up:
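Rat forebrain membranes; radioligand displacement read by filter-based scintillation counting 1 h after dosing. Primary screen in duplicate at 25 uM; hits (e.g. ≥30% inhibition) rerun as concentration–response to 50 uM max. Fitted versus DMSO.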

The target in assay [12] is guinea pig Serotonin, 5-Hydroxytryptamine Receptor 4 (5HT4), HTR4 (gene 100135548) (UniProt O70528). Description: NVS_GPCR_g5HT4: NovaScreen (NVS) G Protein-Coupled Receptor Assay for guinea pig Serotonin, 5-Hydroxytryptamine Receptor 4 (5HT4) (AID 2283294). The gist of the method: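 Guinea pig striatal membranes; radioligand competitive displacement, filtration and scintillation counting after 1 h. Primary screen in duplicate at 25 uM; actives then tested in concentration series; loss of binding signal fitted relative to DMSO.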
Sequence of guinea pig Serotonin, 5-Hydroxytryptamine Receptor 4 (5HT4), HTR4 (gene 100135548) (O70528 whole entry, looked up): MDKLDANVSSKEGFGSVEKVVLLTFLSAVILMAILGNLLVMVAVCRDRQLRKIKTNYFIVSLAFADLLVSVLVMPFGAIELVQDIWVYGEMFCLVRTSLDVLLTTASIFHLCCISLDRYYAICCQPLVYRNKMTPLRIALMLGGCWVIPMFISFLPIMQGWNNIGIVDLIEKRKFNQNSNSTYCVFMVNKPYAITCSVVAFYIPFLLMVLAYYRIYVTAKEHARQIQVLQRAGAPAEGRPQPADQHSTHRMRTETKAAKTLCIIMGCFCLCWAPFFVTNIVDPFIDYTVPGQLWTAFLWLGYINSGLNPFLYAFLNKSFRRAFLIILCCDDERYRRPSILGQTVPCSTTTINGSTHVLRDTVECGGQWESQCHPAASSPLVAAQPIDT

Assay [13] addresses human Neurotensin Receptor (NTS), NTSR1 (gene 4923) (UniProt P30989). Description: NVS_GPCR_hNTS: NovaScreen (NVS) G Protein-Coupled Receptor Assay for human Neurotensin Receptor (NTS) (AID 2283279). The gist of the method: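 Radioligand displacement on human NTSR1 protein from CHO cells, cell-free, 1 h, filter-based scintillation counting. Primary screen at 25 uM in duplicate; hits rerun in concentration-response up to 50 uM.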

Assay [14] concerns the target human Vasopressin 1A Receptor (V1A), AVPR1A (gene 552) (UniProt P37288). Description: NVS_GPCR_hV1A: NovaScreen (NVS) G Protein-Coupled Receptor Assay for human Vasopressin 1A Receptor (V1A) (AID 2283284). The gist of the method: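 Cell-free radioligand displacement on human platelet preparations, 1.5 h incubation, filter-based scintillation counting. Chemicals first tested in duplicate at 25 uM; actives then run in concentration-response up to 50 uM, loss of signal fitted against DMSO.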

Assay [15] deals with human Neuropeptide Receptor Y1 (NPY1), NPY1R (gene 4886) (UniProt P25929). In words: NVS_GPCR_hNPY1: NovaScreen (NVS) G Protein-Coupled Receptor Assay for human Neuropeptide Receptor Y1 (NPY1) (AID 2283276). The gist of the method: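 Cell-free radioligand binding using receptor extracted from SK-N-MC cells, 1 h incubation, filter-based scintillation counting. Primary screen single concentration 25 uM in duplicate; actives followed in concentration series. Loss of bound signal scored versus DMSO.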
Sequence of human Neuropeptide Receptor Y1 (NPY1), NPY1R (gene 4886) (P25929 whole entry, looked up): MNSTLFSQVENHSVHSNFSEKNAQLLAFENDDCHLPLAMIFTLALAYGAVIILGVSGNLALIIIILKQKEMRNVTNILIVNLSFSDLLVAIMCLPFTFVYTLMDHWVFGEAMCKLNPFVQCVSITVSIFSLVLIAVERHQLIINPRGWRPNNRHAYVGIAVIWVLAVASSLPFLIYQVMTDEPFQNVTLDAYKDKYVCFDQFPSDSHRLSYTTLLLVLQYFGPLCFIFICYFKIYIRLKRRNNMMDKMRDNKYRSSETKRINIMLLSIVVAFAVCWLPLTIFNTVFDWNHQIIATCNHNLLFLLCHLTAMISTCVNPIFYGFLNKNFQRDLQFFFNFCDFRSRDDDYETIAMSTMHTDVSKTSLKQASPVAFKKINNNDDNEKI

For assay [16], the target named is guinea pig Bradykinin Receptor B2 (BK2), BDKRB2 (gene 100135486) (UniProt O70526). Description: NVS_GPCR_gBK2: NovaScreen (NVS) G Protein-Coupled Receptor Assay for guinea pig Bradykinin Receptor B2 (BK2) (AID 2283292). The gist of the method:
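Radioligand displacement on guinea pig ileum membranes for 1 h, read by filter-based scintillation counting; loss of signal relative to DMSO. Compounds were screened in duplicate at 25 uM, and those passing the threshold were retested in concentration-response up to 50 uM.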

The target of assay [17] is rat Serotonin, 5-Hydroxytryptamine Receptor 1 (5HT1), Non-Selective Binding, Htr1a (gene 24473) (UniProt P19327). In words: NVS_GPCR_r5HT1_NonSelective: NovaScreen (NVS) G Protein-Coupled Receptor Assay for rat Serotonin, 5-Hydroxytryptamine Receptor 1 (5HT1), Non-Selective Binding (AID 2283286). Summed up: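 Rat cortical membranes, radioligand displacement, 1 h incubation, read by filter scintillation. Primary screen in duplicate at 25 uM. Hits (e.g. ≥30% inhibition) went to concentration-response up to 50 uM, fitted as loss of binding versus DMSO.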

Usually AC50 stands for the concentration at which the activity in the assay is half-maximal.

The structures appear in SMILES notation. Inconclusive results are not listed. Active and inactive are the calls of the source. Rule for the calls: active = hit-call score of the fitted dose curve at least 0.9, where 1 is the maximum; inconclusive = response in the unintended direction; inactive = score below 0.9.

Sequence of Muscarinic acetylcholine receptor M2 (Homo sapiens) (P08172 whole entry, looked up): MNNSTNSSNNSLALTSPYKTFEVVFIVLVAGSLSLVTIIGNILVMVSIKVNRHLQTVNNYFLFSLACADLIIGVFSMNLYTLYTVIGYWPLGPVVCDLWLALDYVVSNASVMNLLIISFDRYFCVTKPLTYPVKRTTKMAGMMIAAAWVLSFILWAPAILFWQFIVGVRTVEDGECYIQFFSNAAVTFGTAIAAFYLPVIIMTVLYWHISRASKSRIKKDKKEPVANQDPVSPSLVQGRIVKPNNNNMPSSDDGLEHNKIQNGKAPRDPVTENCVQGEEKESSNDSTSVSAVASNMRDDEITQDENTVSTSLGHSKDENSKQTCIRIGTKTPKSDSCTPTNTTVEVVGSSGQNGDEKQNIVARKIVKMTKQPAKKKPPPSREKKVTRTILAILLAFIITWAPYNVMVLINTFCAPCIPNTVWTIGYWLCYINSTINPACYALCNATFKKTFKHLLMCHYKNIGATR
Sequence of rat Adrenergic, Alpha 1, Non-selective Receptor (Adra1), Adra1a (gene 29412) (P43140 whole entry, looked up): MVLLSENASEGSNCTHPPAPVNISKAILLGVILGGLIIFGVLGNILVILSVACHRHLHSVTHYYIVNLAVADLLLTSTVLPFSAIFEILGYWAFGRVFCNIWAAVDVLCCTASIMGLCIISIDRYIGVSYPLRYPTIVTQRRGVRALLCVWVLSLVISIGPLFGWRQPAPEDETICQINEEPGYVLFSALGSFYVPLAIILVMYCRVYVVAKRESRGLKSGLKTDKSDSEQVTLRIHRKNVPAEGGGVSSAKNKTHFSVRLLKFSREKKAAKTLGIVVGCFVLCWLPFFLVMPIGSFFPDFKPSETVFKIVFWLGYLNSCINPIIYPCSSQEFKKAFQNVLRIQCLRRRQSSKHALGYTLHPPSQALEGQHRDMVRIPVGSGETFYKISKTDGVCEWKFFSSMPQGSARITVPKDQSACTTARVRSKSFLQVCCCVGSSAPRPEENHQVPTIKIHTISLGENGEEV
Sequence of Muscarinic acetylcholine receptor M3 (Homo sapiens) (P20309 whole entry, looked up): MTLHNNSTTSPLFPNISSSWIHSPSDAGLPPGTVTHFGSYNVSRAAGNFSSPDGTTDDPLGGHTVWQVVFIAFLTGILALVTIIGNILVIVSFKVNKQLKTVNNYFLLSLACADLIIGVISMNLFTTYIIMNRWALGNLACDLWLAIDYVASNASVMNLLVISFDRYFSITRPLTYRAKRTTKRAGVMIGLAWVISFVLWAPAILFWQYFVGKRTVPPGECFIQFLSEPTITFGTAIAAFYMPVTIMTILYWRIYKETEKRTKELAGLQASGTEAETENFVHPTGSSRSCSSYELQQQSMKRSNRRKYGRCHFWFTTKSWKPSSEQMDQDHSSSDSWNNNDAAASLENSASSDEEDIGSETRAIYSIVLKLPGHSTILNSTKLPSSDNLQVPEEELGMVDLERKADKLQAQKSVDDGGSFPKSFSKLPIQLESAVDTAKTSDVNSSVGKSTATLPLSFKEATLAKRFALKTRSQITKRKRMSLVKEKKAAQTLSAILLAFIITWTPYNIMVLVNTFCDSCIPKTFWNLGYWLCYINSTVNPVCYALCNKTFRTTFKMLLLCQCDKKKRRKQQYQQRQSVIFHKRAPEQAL
Sequence of mouse Cholecystokinin, CCK1 Receptor (CCKA), Cckar (gene 12425) (O08786 whole entry, looked up): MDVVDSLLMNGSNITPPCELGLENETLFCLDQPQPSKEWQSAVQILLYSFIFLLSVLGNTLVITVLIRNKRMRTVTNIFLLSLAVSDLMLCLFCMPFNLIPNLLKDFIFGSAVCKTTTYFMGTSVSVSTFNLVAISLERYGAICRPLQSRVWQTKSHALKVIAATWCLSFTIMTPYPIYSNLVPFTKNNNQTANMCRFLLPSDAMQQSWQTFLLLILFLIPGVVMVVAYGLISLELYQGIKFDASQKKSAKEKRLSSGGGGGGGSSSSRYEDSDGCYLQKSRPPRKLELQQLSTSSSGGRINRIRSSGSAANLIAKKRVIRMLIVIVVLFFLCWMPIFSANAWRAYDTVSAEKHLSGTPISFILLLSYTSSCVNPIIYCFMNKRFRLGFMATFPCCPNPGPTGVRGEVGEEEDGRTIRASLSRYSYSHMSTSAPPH
Sequence of human Thromboxane A2 Receptor (TXA2), TBXA2R (gene 6915) (P21731 whole entry, looked up): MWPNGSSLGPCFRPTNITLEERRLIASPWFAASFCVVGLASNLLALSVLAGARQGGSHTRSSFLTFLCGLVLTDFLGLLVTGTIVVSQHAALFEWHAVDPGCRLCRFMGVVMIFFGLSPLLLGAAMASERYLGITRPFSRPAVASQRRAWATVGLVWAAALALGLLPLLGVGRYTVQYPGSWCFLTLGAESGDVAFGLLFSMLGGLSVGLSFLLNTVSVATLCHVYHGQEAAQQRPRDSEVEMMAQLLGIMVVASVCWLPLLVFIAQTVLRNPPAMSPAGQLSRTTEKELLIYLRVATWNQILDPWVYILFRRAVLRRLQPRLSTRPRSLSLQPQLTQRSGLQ

For the compound `CNC(=O)ON=C(C)SC`, in assay [1], the compound was called inactive.

`CCc1cccc(CC)c1N(COC)C(=O)CCl`: the compound was classed as inactive in assay [2] and in assay [4]. Further, the AC50 in assay [3] was 4.96 µM (active).

For `FC(F)C(F)(F)OCC(Cn1cncn1)c1ccc(Cl)cc1Cl` (centres undefined), the result in assay [5] and in assay [6] was inactive. The AC50 in [3] is 9.52 µM (active); in assay [7], 10.3 µM (active).

For the compound `C[Si](Cn1cncn1)(c1ccc(F)cc1)c1ccc(F)cc1`, the AC50 is 11.6 µM (active) in assay [8]; 14.4 µM (active) in assay [5]; 25 µM (active) in [10]; 6.38 µM (active) in assay [1]; 9.11 µM (active) in assay [3]. Moreover, the call in assay [9] was inactive.

Consider `CC(C)=CC1C(C(=O)OCN2C(=O)C3=C(CCCC3)C2=O)C1(C)C` (centres undefined), for which, in assay [1], the concentration at half-maximal activity (AC50) was 7.72 µM (active). Further, the compound was called inactive in assay [11].

Regarding `CC(C)[C@H](C(=O)O[C@H](C#N)c1cccc(Oc2ccccc2)c1)c1ccc(Cl)cc1`, the AC50 in assay [2] was 4.82 µM (active). Besides, in [12], the call was inactive.

`CCCCSP(=O)(SCCCC)SCCCC`: the compound was classed as inactive in assay [13] and in assay [7].

For the compound `CCOP(=S)(OCC)OC(Cl)C(Cl)(Cl)Cl` (centres undefined), the result in assay [11] was inactive.

On to `COc1cccc(C(=O)NN(C(=O)c2cc(C)cc(C)c2)C(C)(C)C)c1C`, for which the AC50 in [8] was 0.429 µM (active). Also, the compound was classed as inactive in [9] and in [14].

As to `CSc1nc(NC(C)C)nc(NC(C)C)n1`, the call in assay [12] was inactive.

For the compound `COP(=O)(OC)OC(Br)C(Cl)(Cl)Br` (centres undefined), the AC50 in assay [15] was 15.5 µM (active); in assay [3], 8.83 µM (active). Moreover, the compound was classed as inactive in [1].

As to `CCc1cccc(C)c1N(C(=O)CCl)C(C)COC` (centres undefined), the half-maximal activity concentration (AC50) in assay [3] was 5.26 µM (active).

Turning to `CCCSP(=O)(OCC)Oc1ccc(Br)cc1Cl` (centres undefined), the compound was called inactive in [10]. The AC50 in assay [3] was 4.96 µM (active).

As for `N#CSCSC#N`, the concentration at half-maximal activity (AC50) in assay [15] is 12.6 µM (active).

For the compound `CC1(C(=O)Nc2ccc(O)c(Cl)c2Cl)CCCCC1`, the concentration at half-maximal activity (AC50) in assay [2] is 3.04 µM (active).

For `CCCOCC(=Nc1ccc(Cl)cc1C(F)(F)F)n1ccnc1`, the result in [9], in assay [2] and in assay [12] was inactive. Further, the concentration at half-maximal activity (AC50) in assay [3] is 7.33 µM (active).

`S=C1NCCN1`: the outcome in [9], in [15], in assay [3] and in assay [16] was inactive.

`CCOP(=O)(OCC)Oc1cc(C)nc(C(C)C)n1`: the compound was called inactive in [17].

Consider `CCCCOC(=O)c1ccccc1C(=O)O`, for which the result in [11] was inactive.

Turning to `CC(C1CC1)C(O)(Cn1cncn1)c1ccc(Cl)cc1` (centres undefined), in [5], the half-maximal activity concentration (AC50) was 12.1 µM (active).
